# Source: PMC5540273 (PLoS ONE, 2017)
# Experiments:
# Conditions in all cases: concentration: 1 μM,replicates: in singlicate; n = 1
# ADCK4 = test system: ADCK4
# AKT1 = test system: AKT1
# AKT2 = test system: AKT2
# AKT3 = test system: AKT3
# ALK = test system: ALK
# AMPK-alpha1 = test system: T1, AMPK-alpha1
# T1 construct: gene PRKAA1
# AMPK-alpha2 = test system: T2, AMPK-alpha2
# T2 construct: gene PRKAA2
# ANKK1 = test system: ANKK1
# ARK5 = test system: T3, ARK5
# T3 construct: gene NUAK1
# ASK1 = test system: T4, ASK1
# T4 construct: gene MAP3K5
# ASK2 = test system: T5, ASK2
# T5 construct: gene MAP3K6
# AURKA = test system: AURKA
# AURKB = test system: AURKB
# AURKC = test system: AURKC
# AXL = test system: AXL
# BIKE = test system: T6, BIKE
# T6 construct: gene BMP2K
# BLK = test system: BLK
# BMPR1A = test system: BMPR1A
# BMPR1B = test system: BMPR1B
# BMPR2 = test system: BMPR2
# 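Note: KINOMEscan kinase panel screen.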
SMILES,%Inh (ADCK4),%Inh (AKT1),%Inh (AKT2),%Inh (AKT3),%Inh (ALK),%Inh (AMPK-alpha1),%Inh (AMPK-alpha2),%Inh (ANKK1),%Inh (ARK5),%Inh (ASK1),%Inh (ASK2),%Inh (AURKA),%Inh (AURKB),%Inh (AURKC),%Inh (AXL),%Inh (BIKE),%Inh (BLK),%Inh (BMPR1A),%Inh (BMPR1B),%Inh (BMPR2)
CS(=O)(=O)Nc1ccc(-c2ccnc3[nH]ccc23)cc1 [GSK993273],22%,0%,21%,0%,18%,94.4%,0%,27%,0%,44%,21%,39%,48%,76%,76%,97.5%,0%,1%,3%,43%
O=C(Nc1cccc(Oc2ccc3nccn3n2)c1)Nc1cccc(C(F)(F)F)c1,0%,0%,0%,7%,14%,0%,0%,0%,8%,0%,4%,0%,0%,41%,35%,11%,9%,0%,0%,0%
OCCn1cc(-c2cnc3nnn(Cc4ccc5ncccc5c4)c3n2)cn1,0%,0%,0%,45%,0%,3%,0%,0%,0%,19%,0%,0%,0%,0%,0%,0%,4%,7%,0%,0%
CS(=O)c1ccc(-c2coc3ccc(-c4n[nH]c(=O)o4)cc23)cc1 (stereo not drawn),12%,0%,0%,26%,13%,100%,5%,36%,10%,0%,23%,13%,26%,0%,3%,17%,4%,10%,32%,9%
Cc1ccc2c(-c3ccnc(Nc4ccc(C(F)(F)F)cc4)n3)cnn2n1 [GW819776],35%,0%,0%,0%,0%,11%,8%,0%,0%,0%,0%,11%,32%,4%,0%,12%,0%,13%,0%,32%
Cl.Cl.NC[C@H](CC1CCCCC1)NC(=O)c1ccc(-c2ccnc3[nH]ccc23)s1 [GSK1581428],2%,94.1%,93.4%,98.1%,37%,77%,72%,0%,89%,0%,26%,93.8%,96.8%,73%,96.3%,99.1%,0%,8%,23%,1%
CN(c1ccccc1CNc1nc(Nc2ccc3c(c2)CC(=O)N3)ncc1C(F)(F)F)S(C)(=O)=O,0%,0%,0%,0%,92.4%,74%,70%,0%,92.1%,0%,0%,97.2%,98.7%,84%,92.4%,56%,64%,12%,0%,0%
c1ccc(Oc2ccc(Nc3ccnc4ccc(-c5ccccn5)cc34)cc2)cc1 [GW407034],19%,0%,17%,0%,28%,10%,0%,0%,26%,4%,11%,6%,19%,4%,0%,8%,90.2%,11%,0%,26%
CC(C)c1nc(-c2cccc(NS(=O)(=O)c3ccccc3)c2)c(-c2ccnc(Nc3ccc4c(c3)CN(C)CC4)n2)s1 [GSK1649598],97.4%,0%,4%,0%,0%,82%,94.5%,42%,6%,0%,4%,23%,52%,55%,68%,0%,99.6%,81%,99.9%,9%
Cc1ccc(Nc2ccnc(Nc3ccc4c(c3)CS(=O)(=O)C4)n2)cc1O.Cl [GW579362],100%,0%,0%,0%,51%,10%,17%,44%,25%,0%,3%,100%,85%,97.9%,86%,99.8%,99.5%,85%,99.8%,62%
C[C@@H]1CCN(C(=O)N2CCCC2)C[C@@H]1N(C)c1ncnc2[nH]ccc12,0%,0%,3%,0%,0%,66%,77%,0%,16%,0%,0%,57%,31%,6%,7%,25%,0%,0%,13%,20%
CC(C(=O)NC1CCN(c2ccnc(Nc3ccc(F)cc3)n2)C1)c1ccc(Cl)cc1 (stereo not drawn) [GSK1379713],13%,0%,0%,0%,5%,10%,0%,4%,0%,0%,0%,0%,36%,47%,11%,16%,32%,0%,0%,0%
O=C1NCCc2[nH]c(-c3ccncc3)cc21,0%,0%,0%,0%,0%,6%,0%,10%,0%,40%,0%,28%,0%,11%,8%,33%,15%,27%,92.9%,43%
Cn1cc(-c2cccc3c(N)c(C(N)=O)nnc23)cn1,11%,0%,0%,15%,10%,47%,49%,19%,0%,1%,33%,6%,27%,53%,22%,70%,6%,16%,21%,72%
Cc1cccc(-c2nc(Nc3ccncc3)c3sccc3n2)n1 [GW869641],8%,5%,0%,3%,33%,20%,27%,12%,0%,25%,29%,48%,43%,30%,33%,13%,15%,4%,82%,37%
Cc1ccn2nc(-c3ccc(F)cc3)c(-c3ccncc3)c2c1.Cl [GW457859],59%,0%,0%,0%,1%,5%,0%,5%,5%,0%,0%,10%,0%,8%,3%,17%,26%,0%,0%,3%
COc1cccc(C2=C(Nc3cccc(Cl)c3)C(=O)NC2=O)c1 [SB-341556],0%,0%,0%,0%,32%,0%,0%,0%,0%,5%,22%,0%,15%,3%,12%,34%,72%,0%,0%,0%

SMILES,%Inh (ADCK4),%Inh (AKT1),%Inh (AKT2),%Inh (AKT3),%Inh (ALK),%Inh (AMPK-alpha1),%Inh (AMPK-alpha2),%Inh (ANKK1),%Inh (ARK5),%Inh (ASK1),%Inh (ASK2),%Inh (AURKA),%Inh (AURKB),%Inh (AURKC),%Inh (AXL),%Inh (BIKE),%Inh (BLK),%Inh (BMPR1A),%Inh (BMPR1B),%Inh (BMPR2)
CC(=O)Nc1nc2cnc(Nc3cc(NC(=O)c4cccc(CC(C)(C)C#N)c4)ccc3C)nc2s1,0%,12%,5%,0%,42%,3%,7%,0%,7%,7%,0%,11%,3%,0%,20%,0%,32%,0%,2%,0%
Cc1ccc(CC(=O)N2CCc3cc(-c4cn(C)c5ncnc(N)c45)ccc32)cc1 [GSK2634758],9%,0%,1%,30%,0%,0%,29%,23%,37%,3%,0%,8%,96.1%,47%,98.8%,16%,31%,0%,0%,0%
O=c1[nH]cc(-c2ccc(O)cc2)c2sc(-c3ccncc3)cc12 [GSK1033723],16%,0%,16%,97.2%,0%,0%,13%,10%,13%,0%,0%,16%,8%,8%,96.1%,19%,0%,0%,0%,39%
C[C@@H]1CNc2c(sc3ccc4nc(-c5ccncc5)ccc4c23)C(=O)N1,0%,0%,18%,22%,33%,20%,0%,0%,0%,90%,0%,0%,17%,9%,81%,19%,0%,12%,7%,0%
C[C@@H](Oc1cc(-n2cnc3cc(-c4cnn(C)c4)ccc32)sc1C(N)=O)c1ccccc1Cl [GSK580432],29%,0%,0%,0%,31%,39%,27%,0%,98.7%,0%,15%,38%,90.6%,100%,97.4%,100%,89%,19%,0%,0%
O=C(NCC1CC1)c1ccc(-c2cc(C(=O)NC3CC3)ccc2F)cc1 [GW810445],23%,24%,0%,0%,10%,0%,0%,0%,0%,19%,0%,0%,4%,0%,10%,0%,30%,0%,0%,15%
COc1cc2ncn(-c3cc(OCC4CCCCC4)c(C(N)=O)s3)c2cc1OC [GSK204559],11%,0%,0%,0%,22%,0%,27%,14%,0%,14%,8%,0%,13%,60%,0%,90%,33%,0%,0%,5%
Cn1ccc2ncnc(Oc3ccc(NC(=O)Nc4cccc(C(F)(F)F)c4)c(F)c3)c21,0%,23%,0%,0%,20%,0%,0%,0%,5%,5%,0%,5%,88%,65%,87%,18%,22%,0%,0%,0%
CS(=O)(=O)c1cccc(CNc2nc(Nc3ccc4c(c3)[C@@H]3C[C@@H]4CNC3=O)ncc2C(F)(F)F)c1,0%,0%,0%,0%,0%,37%,28%,22%,94.6%,0%,0%,99.4%,95.7%,73%,93.2%,96.2%,30%,0%,0%,0%
CN(c1ccc2c(c1)nc(NCc1ccc(F)cc1)n2C)c1ccnc(Nc2ccc(CS(C)(=O)=O)cc2)n1.Cl [GW813244],21%,8%,0%,1%,0%,11%,5%,0%,4%,37%,0%,77%,70%,67%,68%,33%,57%,16%,0%,10%
Cc1nnc(-c2ccc3occ(-c4ccc(S(C)=O)cc4)c3n2)o1 (stereo not drawn),0%,0%,17%,0%,0%,0%,0%,0%,10%,0%,0%,0%,0%,0%,0%,0%,0%,0%,0%,0%
CCn1c(-c2nonc2N)nc2cncc(Br)c21 [SB-738004],23%,0%,13%,0%,31%,18%,0%,1%,0%,13%,0%,14%,17%,0%,22%,23%,0%,0%,17%,58%
Cl.Nc1n[nH]c2cc(-c3ccccn3)ccc12 [GSK2189892],17%,0%,0%,0%,16%,0%,1%,0%,0%,0%,0%,0%,8%,0%,0%,32%,22%,0%,0%,0%
COC(=O)Nc1nc2cc(Oc3ccc(NC(=O)Nc4cc(C(F)(F)F)ccc4Cl)cc3)ccc2[nH]1.Cl [GW697465],48%,0%,0%,0%,30%,0%,0%,0%,0%,11%,0%,0%,86%,53%,98%,8%,63%,0%,0%,21%
CN(c1cccc(CNc2nc(Nc3ccc4c(c3)CC(=O)N4)ncc2C(F)(F)F)c1)S(C)(=O)=O,29%,0%,0%,0%,41%,26%,5%,0%,99.3%,0%,0%,93.8%,99.4%,88%,64%,95%,0%,0%,0%,39%
Cn1ccc2ncnc(Oc3ccc(NC(=O)Nc4cnn(C(C)(C)C)c4)c(Cl)c3)c21,0%,0%,8%,13%,0%,19%,20%,0%,19%,2%,9%,23%,44%,52%,76%,19%,32%,17%,6%,9%
